According to ChEMBL document CHEMBL5308541, “MAIP: An Open-Source Tool to Enrich High-Throughput Screening Output and Identify Novel, Druglike Molecules with Antimalarial Activity” (ACS Med Chem Lett, 2023):
Among all 150,000 compounds or so, about 540 (0.36%) showed an effect of 50% or more. Only a selection was taken, and strong results are over-represented in it overall.

test system: Plasmodium falciparum; assay: Primary screen in NF54 nanoGlo assay, in single point, at 2uM, 72h; a lower Z score goes with more inhibition; assay type: functional, Erythrocyte; settings: timepoint 72 hour

SMILES | % Inhibition | Z score
COc1ccc2[nH]c(CN3CCC[C@H](N4CCN(c5ccccc5)CC4)C3)c(C)c2c1 | -4% | 0.66
C[C@@H](c1cccc(-c2nc3cc(C#N)ccc3[nH]2)c1)N(C)C | 27% | -4.6
Cc1csc(=O)n1Cc1nnc(C(C)C)o1 | -8% | 1.5
Cc1cnccc1NCCNCc1nc2ccccc2[nH]1 | -2% | 0.37
Cc1cnccc1NCCNCc1ccc(OC(C)C)c(Cl)c1 | 79% | -17.03
CCN1CCN([C@H]2CCN(c3ccnc4ccncc34)C2)CC1 | 96% | -14.59
CCN1CCN([C@H]2CCN(c3nccc4nccnc34)C2)CC1 | 2% | -0.37
CCN(C)CC(O)CN1CCC(Oc2cccnc2N2CCCC2)C1 (stereo not given) | -5% | 1.05
COc1ccc2nc(C)cc(NCc3cccc(NC(=O)c4ccco4)c3)c2c1 | 93% | -18.52
CN(C)Cc1cccc(CCNCc2csc(-c3ccc(C(F)(F)F)cc3)n2)c1 | 51% | -11.09
CN1CC(=O)N2C[C@@H](NC(=O)c3cccc(-c4ccc(N)nc4)c3)C[C@H]2C1=O | -16% | 2.42
Cc1n[nH]nc1C(=O)Nc1ccc2[nH]c(-c3cccc(F)c3)nc2c1 | 1% | -0.2
Cc1ccc2nc(-c3cccc(NC(=O)c4ccc(OC(F)(F)F)c(Cl)c4)c3)[nH]c2n1 | 57% | -12.27
N#Cc1ccc(N2C[C@H](COCC3CC3)C3(CCN(Cc4cccc(O)c4)CC3)C2)cc1C(F)(F)F | 82% | -14.34
CNC(=O)[C@@H]1CC2(CCN(CC3CCCCC3)CC2)CN1c1ccc(C#N)c(C(F)(F)F)c1 | -15% | 2.59
